Active and inactive are the calls of the source.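 Rule for the calls: active = normalized viability below 100% at a tested concentration; inactive = the rest.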

The first test can be described thus: drug combination growth inhibition, ovarian cancer – cell-based, oncology-focused library, rucaparib conditional, profiling panel (AID 1508598). The note with it: patient-derived ovarian cancer cells, CellTiter-Glo viability, 144 h; at 0.00488 µM; OCI-C5x cells; without rucaparib; active compounds read low. (In general: In ATP-based viability assays light output follows the ATP content of the culture.)
For `Cc1ccc(-c2cc(C(F)(F)F)nn2-c2ccc(S(N)(=O)=O)cc2)cc1`, the viability (in general, a read-out of living cells in per cent, often relative to untreated cells) was 107% (inactive).

Consider `CN(CCOc1ccc(CC2SC(=O)NC2=O)cc1)c1ccccn1` (configuration not stated), for which the viability was 129% (inactive).

Turning to `CCCCCCNC(=O)n1cc(F)c(=O)[nH]c1=O`, the viability was 125% (inactive).

As to `O=c1[nH]cc(F)c(=O)[nH]1`, the viability was 115% (inactive).

The test is the same for the next values; noted with them: patient-derived ovarian cancer cells, CellTiter-Glo viability, 144 h; at 0.00488 µM; OCI-P5x cells; with rucaparib 20 µM; active compounds read low; 100% = cells with rucaparib alone.
As for `Cc1ccc(-c2cc(C(F)(F)F)nn2-c2ccc(S(N)(=O)=O)cc2)cc1`, the viability is 93.8% (active).

In the case of `CN(CCOc1ccc(CC2SC(=O)NC2=O)cc1)c1ccccn1` (configuration not stated), the viability was 96.3% (active).

In the case of `CCCCCCNC(=O)n1cc(F)c(=O)[nH]c1=O`, the viability was 108% (inactive).

Turning to `O=c1[nH]cc(F)c(=O)[nH]1`, the viability was 104% (inactive).

Staying with this test, now noted: patient-derived ovarian cancer cells, CellTiter-Glo viability, 144 h; at 0.00488 µM; OCI-P5x cells; without rucaparib; active compounds read low.
Consider `Cc1ccc(-c2cc(C(F)(F)F)nn2-c2ccc(S(N)(=O)=O)cc2)cc1`, for which the viability is 94% (active).

In the case of `CN(CCOc1ccc(CC2SC(=O)NC2=O)cc1)c1ccccn1` (configuration not stated), the viability is 106% (inactive).

As for `CCCCCCNC(=O)n1cc(F)c(=O)[nH]c1=O`, the viability was 117% (inactive).

As to `O=c1[nH]cc(F)c(=O)[nH]1`, the viability was 98.7% (active).
